In ChEMBL document CHEMBL3988442, “University of Dundee, Small-Polar-MMV Screening Library” (2021):

What was measured:
[1] = target: T1, Aspartate--tRNA(Asp/Asn) ligase (Mycobacterium tuberculosis (strain ATCC 25618 / H37Rv)) (UniProt P9WFW3); experiment: Assay for Asp RNA synthetase-1 from Mycobacterium tuberculosis; type: functional; parameters: scale not given: direction of the effect not stated beside the values; details: 30 µM; also: in the data most compounds retested in dose-response had high values
T1 sequence (whole entry): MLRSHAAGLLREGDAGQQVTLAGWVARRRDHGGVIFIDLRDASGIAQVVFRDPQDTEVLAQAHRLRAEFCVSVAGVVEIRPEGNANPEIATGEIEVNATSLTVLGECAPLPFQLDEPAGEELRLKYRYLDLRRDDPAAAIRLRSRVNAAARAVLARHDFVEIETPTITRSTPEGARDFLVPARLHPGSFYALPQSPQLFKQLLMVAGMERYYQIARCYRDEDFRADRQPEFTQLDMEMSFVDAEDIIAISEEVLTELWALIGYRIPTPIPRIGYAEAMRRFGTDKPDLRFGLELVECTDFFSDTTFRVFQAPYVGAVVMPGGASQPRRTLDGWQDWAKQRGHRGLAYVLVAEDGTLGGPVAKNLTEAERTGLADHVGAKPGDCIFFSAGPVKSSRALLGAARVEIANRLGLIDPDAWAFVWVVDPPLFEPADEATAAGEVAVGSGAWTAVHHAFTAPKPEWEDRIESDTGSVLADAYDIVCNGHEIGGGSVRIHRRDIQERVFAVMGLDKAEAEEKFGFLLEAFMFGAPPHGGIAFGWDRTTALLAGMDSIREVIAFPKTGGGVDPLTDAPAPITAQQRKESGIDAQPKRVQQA

[2] = target: Shiga toxin 2 (Escherichia coli O157:H7) (UniProt P09385+P09386); experiment: E. coli 0.157:H7 Shiga Toxin SOP - stx2 screening assay; type: functional; parameters: scale not given: direction of the effect not stated beside the values; details: 30 µM

Compound	Percent Effect [1]	Percent Effect [2]
CC(=O)N(Cc1noc(C2CC2)n1)C1CCN(Cc2cccnc2)C1 (stereo not given)	-2.42%	12.6%
COCc1cccc(CNCc2c(C)nn(C)c2N(C)C)c1	6.21%	1.1%
Cc1ccc(C(=O)N2CCN(Cc3ccsc3)CC2)n1C	1.28%	3.04%
CCCNC(=O)c1sc(Nc2ccc(Cl)cn2)nc1C	-4.04%	-46.7%
COc1c(CNCCNC(=O)c2ccc(C)cc2)c(C)nn1C	-4.08%	-32.3%
CCc1nnc(CN(C)c2nc(C(C)C)nc3c2cnn3C)o1	5.74%	-7.55%
Cc1nn(C)c(N(C)C)c1CNCc1cccc(CN(C)C(C)C)c1	2.27%	5.42%
CC[C@H](C)[C@H](NC(=O)c1ccccc1-n1cnnn1)C(=O)OC	3.95%	-29.9%
COc1c(CNCC(c2cccc(F)c2)N(C)C)c(C(C)C)nn1C (stereo not given)	-3.2%	-15.5%
CN(Cc1ccco1)[C@@H]1CN(Cc2ccc(F)cc2)C[C@@H]2CCCO[C@@H]21	6.12%	7.23%
CN1CC(=O)N(c2cnn(C)c2)CC12CCN(C(=O)c1ccsc1)C2 (stereo not given)	0.595%	-1.99%
O=C(CSC1=NS(=O)(=O)c2cc(F)ccc2N1)Nc1cccc(Cl)c1	4.04%	-1.14%
CN(C)CCN(Cc1ccc(Cl)cc1)C(=O)c1cc[nH]n1	-3.79%	9.32%
Cc1cccc(NC(=O)Cn2ncc(SCC(N)=O)c(Cl)c2=O)c1C	-2.73%	5.03%
O=C(COCc1nc(-c2ccncc2)no1)NC1CCCCC1	2.71%	-15.1%
CN(C)CCN1CCO[C@@H]2CN(C(=O)c3cccs3)CC[C@@H]2C1	0.229%	4.93%
c1cc(OCc2ccc3c(c2)OCCO3)ccc1CNC1CC1	-1.05%	-54.3%
Cc1nc(N2CCCC2)nc2c1CCN(C(=O)C1CCCC1)CC2	0.726%	-9.64%
Nc1nc2nc(C3CCCN(C(=O)c4cscn4)C3)ccc2s1 (stereo not given)	0.603%	-35.5%
CN(Cc1ccc(N2CCCCC2)cc1)Cc1noc(C(C)(C)C)n1	1.93%	-7.66%
